Data on 18 compounds can be found in PubChem BioAssay.

Usually inhibition stands for the relative decrease from the control value, in per cent.

Unmarked numbers belong to inactive results. How the calls were made is not given here.

In this assay the target is Pantothenate synthetase (Mycobacterium tuberculosis (strain ATCC 25618 / H37Rv)) (UniProt P9WIL5). Nature of the assay: Recombinant Mtb pantothenate synthetase (PanC) inhibitors, coupled enzyme, confirmatory (AID 375).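 Further: 0% = full reaction with vehicle and 100% = no enzyme background.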 The following applies: coupled enzyme assay; at 10 µM, stronger effect = higher value.
Sequence of Pantothenate synthetase (Mycobacterium tuberculosis (strain ATCC 25618 / H37Rv)) (P9WIL5 whole entry, looked up): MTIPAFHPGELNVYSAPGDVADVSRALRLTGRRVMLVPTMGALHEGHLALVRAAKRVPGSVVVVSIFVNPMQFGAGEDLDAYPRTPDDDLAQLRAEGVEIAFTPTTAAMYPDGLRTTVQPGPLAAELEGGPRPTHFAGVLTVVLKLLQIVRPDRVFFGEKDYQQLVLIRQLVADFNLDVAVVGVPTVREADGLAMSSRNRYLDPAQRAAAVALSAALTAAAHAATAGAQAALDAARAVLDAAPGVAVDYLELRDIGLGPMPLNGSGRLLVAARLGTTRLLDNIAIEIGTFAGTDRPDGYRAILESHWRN
For the compound `CNc1nnc(-c2cccc(N(C)C)c2)s1`, the inhibition was 0%.

Turning to `Cc1ccccc1-n1c(=O)cc(NCc2ccc3c(c2)OCO3)[nH]c1=O`, the inhibition is 2%.

On to `C=C(CC)C(=O)c1ccc(OCC(=O)O)c(Cl)c1Cl`, for which the inhibition is 0%.

For the compound `O=C(CCc1nc2ccccc2[nH]1)Nc1ccc2c(c1)OCO2`, the inhibition was 0%.

On to `O=C(Nc1nnc(-c2ccc(Cl)cc2)o1)C1CCCCC1`, for which the inhibition is 0%.

As to `Cc1ccc(N2CCN(C(=S)c3ccc(N(C)C)cc3)CC2)cc1`, the inhibition was 10%.

Take `CC1CC(C)CN(c2ncnc3c2cnn3-c2ccc(Cl)cc2)C1` (stereo not drawn): the inhibition was 1%.

Regarding `CCc1cc(=O)oc2c(CN3CCN(C)CC3)c(O)c(Cl)cc12`, the inhibition was 5%.

For `O=C(CCCn1c(=S)[nH]c2ccccc2c1=O)N1CCCCC1`, the inhibition is 0%.

For the compound `COCCN(CC(=O)NCc1ccccc1)C(=O)CCC(=O)Nc1ccccn1`, the inhibition is 0%.

On to `COC(=O)CN(c1nc(C)c(Cl)c(OC)n1)S(=O)(=O)c1ccc(C)cc1`, for which the inhibition is 0%.

As to `CCC(=O)c1cc(F)c(N2CCN(C(=O)c3ccco3)CC2)cc1C`, the inhibition was 7%.

Regarding `O=C(Nc1ccc2c(c1)OCO2)c1ccc(CN2CCOCC2)cc1`, the inhibition was 1%.

For the compound `Cc1ccc(NS(=O)(=O)c2cn(C)cn2)cc1`, the inhibition is 5%.

`OC(CNCCc1ccccc1)c1ccccc1` (stereo not drawn): the inhibition was 2%.

On to `CC1CCN(C(=O)Cn2c(=O)oc3ccccc32)CC1`, for which the inhibition is 0%.

As for `Cc1sc2nc(SCc3nc4ccccc4[nH]3)n(Cc3ccco3)c(=O)c2c1C`, the inhibition was 2%.

For `O=C(Nc1ccc(N2C(=O)C3C4C=CC(C4)C3C2=O)cc1)Nc1nncs1` (stereo not drawn), the inhibition was 5%.
